{"source": "PubChem BioAssay AID1347075", "about": "(National Center for Advancing Translational Sciences (NCATS), 2019)", "note": "Out of some 400,000 compounds screened, about 5,500 (1.4%) were called active. Inconclusive results (about 9%) are left out. The call rests on the fitted dose curve; in most records, active means well fitted cell-killing curve with a large enough effect; inconclusive means small, poorly fitted or top-dose-only effect, or effect the other way; inactive means flat fitted curve, though single readings scatter. The list comes from a sample in which actives are over-represented; it also holds similar structures and randomly drawn compounds. Where a call stands in place of a potency, no number is given.", "data": [{"experiment": "qHTS assay for MDR1-selective chemotherapeutics: Primary screen using the parental adenocarcinoma cell KB-3-1; further: nearly all actives have a fitted effect of over 60% in size; further: potency means the concentration at half of the fitted maximal effect", "conditions": "KB-3-1 viability, CellTiter-Glo ATP luminescence, 72 h; series mostly up to 46.1 µM", "description": "A prime difficulty in effectively treating cancer is the development of cellular resistance to multiple structurally unrelated anticancer drugs, a phenomenon known as multidrug resistance (MDR). […] Numerous strategies to overcome P-gp-mediated MDR have been explored, including the design of drugs that evade recognition and efflux, and development of inhibitors to block efflux and restore drug accumulation. […] An alternative approach is to exploit resistance by identifying drugs that target MDR cells over the non-resistant parental cells from which they were selected. […] The development of MDR1-selective agents represents a new strategy for resolving multidrug resistance, as it remains a long-standing clinical challenge for cancer chemotherapy.\nOur goal is to identify compounds that selectively kill P-gp-expressing MDR cells. We will identify MDR1-selective compounds by comparing toxicity of compounds in the screening library against parental, drug-naive (KB-3-1) adenocarcinoma cells as well as their drug-selected MDR sub-line (KB-V1). The differential toxicity of compounds against these two cell lines will be used to identify MDR1-selective compounds, whose cytotoxicity is potentiated, rather than diminished, by P-gp expression. This assay will be utilized to conduct a quantitative high-throughput screen (qHTS) in collaboration with the NIH Chemical Genomics Center to identify selective agents, and probe hits arising from the screen will be validated using secondary assays and characterized through a well-established follow-up research program. This screen was run against the entire NCGC library collection of about 400,000 compounds.\nNIH Molecular Libraries Probe Production Network [MLPCN]\nNIH Chemical Genomics Center [NCGC]\nPI: Michael Gottesman PhD, National Cancer Institute, NIH\nBriefly, 5 microL of media containing either KB-3-1 cells (columns 1-2, 4-48) are dispensed into Greiner white, treated solid-bottom 1536-well assay plates (media-only control is added to column 3). Compounds are then transferred via Kalypsys pin tool equipped with 1536-pin array (10 nL slotted pins, V&P Scientific, San Diego, CA). Following addition of compound, the plates are incubated at 37 degrees C for 72 hours. CellTiter-Glo (2.5 µL/well) is then added, and the plates are read in a ViewLux reader (Perkin-Elmer, clear luminescence filter, 1 second exposure, 1x binning) following a 10 minute incubation. All cells are dispensed in DMEM phenol-red free media containing 10% FBS.\nLibrary plates were screened starting from the lowest and proceeding to the highest concentration. Vehicle-only plates, with DMSO being pin-transferred to columns 5-48, will be inserted uniformly at the beginning and the end of each library in order to monitor and record any shifts in the background, which can be affected by reagent dispensers or loss in enzyme activity over time. Screening data will be corrected, normalized, and concentration-effect relationships will be derived by using publicly-available NCGC, NCATS curve fitting algorithms (http://ncgc.nih.gov/pub/openhts).", "values": [{"compound": "COC1C(O)C(C)OC(OC2CCC3(C=O)C(CCC4C3CCC3(C)C(C5=CC(=O)OC5)CCC43O)C2)C1O", "note": "(stereo not given)", "Potency": "0.0058 µM (active)"}, {"compound": "CCCCCCCCCCCCn1ccc(=N)cc1", "Potency": "1.3 µM (active)"}, {"compound": "C[C@]12CCC3C(CC[C@H]4C[C@@H](O)CC[C@]34C)C1CC[C@@H]2O", "note": "(stereo not given in full)", "Potency": "inactive"}, {"compound": "CCOC(=O)c1c(N)n(Cc2ccccc2)c2nc3ccccc3nc12", "Potency": "inactive"}, {"compound": "O=c1[nH]c2ccccc2n1C1CCN(C(c2ccnc3ccccc23)c2nnnn2Cc2ccccc2)CC1", "note": "(stereo not given)", "Potency": "inactive"}, {"compound": "O=P(OC1=CCCCC1)(c1ccccc1)c1ccccc1", "Potency": "inactive"}, {"compound": "O=C(O)/C=C/c1ccc2c(c1)OCO2", "Potency": "inactive"}, {"compound": "c1cc2c(c(NC3=NCCCS3)c1)CCCC2", "Potency": "inactive"}, {"compound": "COc1cc(C(=O)N2Cc3ccc(Br)cc3-n3nncc3C2)cc(OC)c1OC", "Potency": "inactive"}, {"compound": "Cc1ccc(OC(=O)N(C)C[C@@H]2OCc3cnnn3CCCC(=O)N([C@H](C)CO)C[C@@H]2C)cc1", "Potency": "inactive"}, {"compound": "CCOC(=O)[C@]12Cc3ccccc3[C@H]1N(C1CCCCC1)C(=O)c1cc(OC)ccc12", "Potency": "4.61 µM (active)"}, {"compound": "CCOC(=O)[C@]12Cc3cc(OC)ccc3[C@H]1N(C(C)C)C(=O)c1ccccc12", "Potency": "6.51 µM (active)"}, {"compound": "COC(=O)C1=C(c2ccccc2)C[C@@H]2CC[C@H]1N2C(=O)NCc1ccco1", "Potency": "inactive"}, {"compound": "CCCCCCN=C(CC)c1c(O)n(CCCC)c(=O)[nH]c1=O", "Potency": "18.4 µM (active)"}, {"compound": "Cc1nnc(NC(=O)c2cccn(Cc3cccc(F)c3)c2=O)s1", "Potency": "inactive"}, {"compound": "O=C(NC1CCCCC1)N1Cc2cc(N3CCCCC3)ccc2-n2nncc2C1", "Potency": "inactive"}, {"compound": "Cc1ccc(NC(=O)N(Cc2ccc3c(c2)OCO3)C2CCN(Cc3ccccc3)CC2)cc1F", "Potency": "inactive"}, {"compound": "COc1cc(Cn2c(N)c(C(=O)NCc3ccco3)c3nc4ccccc4nc32)cc(OC)c1OC", "Potency": "23.1 µM (active)"}, {"compound": "O=C1C2CCN(CC2)C1(CO)CO", "Potency": "inactive"}, {"compound": "COc1cccc(C(c2nnnn2-c2ccc3c(c2)OCCO3)N2CCC3(CC2)C(=O)NCN3c2ccccc2)c1OC", "note": "(stereo not given)", "Potency": "inactive"}, {"compound": "CCC(=NCCCO)c1c(O)n(-c2ccc(OC)cc2)c(=O)[nH]c1=O", "Potency": "inactive"}, {"compound": "Cn1cc(/C=C/c2nc3ccccc3c(=O)n2-c2ccccc2)c2ccccc21", "Potency": "inactive"}, {"compound": "CC(C)CN1Cc2cc(N3CCCCC3)ccc2-n2nncc2C1", "Potency": "inactive"}, {"compound": "O=C(O)c1cc[c]([Sb](=[O])([OH])[OH])cc1[N+](=O)[O-]", "Potency": "inactive"}, {"compound": "COc1ccc(NC(=O)N2Cc3ccccc3-n3nncc3C2)cc1", "Potency": "inactive"}, {"compound": "O=c1c2ccccc2[nH]c(=S)n1-c1cccc(Cl)c1", "Potency": "inactive"}, {"compound": "CCOC(=O)CNC(=O)N1Cc2cc(N3CCCCC3)ccc2-n2nncc2C1", "Potency": "inactive"}, {"compound": "C[C@]12CC[C@H](O)C[C@H]1CC[C@@H]1C2CC[C@]2(C)[C@@H](C3=CC(=O)OC3)[C@@H](O)C[C@]12O", "note": "(stereo not given in full)", "Potency": "2.31 µM (active)"}, {"compound": "O=C1NCN(c2ccccc2)C12CCN(C(c1cccs1)c1nnnn1C1CCCCC1)CC2", "note": "(stereo not given)", "Potency": "inactive"}, {"compound": "C[C@]12CCC3C(CC[C@H]4C[C@@H](O)CC[C@]34C)C1C[C@@H](O)[C@H]2O", "note": "(stereo not given in full)", "Potency": "inactive"}, {"compound": "CC(=O)NCC1=C(c2ccc3ccccc3c2)C[C@@H]2CC[C@H]1N2Cc1ccco1", "Potency": "inactive"}, {"compound": "COC(=O)CN(CCCl)P1(=O)OCCCN1CCCl", "note": "(stereo not given)", "Potency": "inactive"}, {"compound": "O=C(NCC1=C(c2ccc3ccccc3c2)C[C@@H]2CC[C@H]1N2Cc1ccco1)c1cccs1", "Potency": "inactive"}, {"compound": "ClCCN(CCCl)c1ccc(C=Nc2ccc(/C=C/c3ccnc4ccccc34)cc2)cc1", "Potency": "inactive"}, {"compound": "C[C@H]1CN([C@@H](C)CO)C(=O)CCCn2nncc2CO[C@H]1CN(C)C(=O)Oc1cccc2ccccc12", "Potency": "inactive"}, {"compound": "CCC(C)(O)C(=O)OC1C(=O)OC2CC3C(C)=CC(=O)C(O)C3(C)C3C4(O)OCC23C1C(C)C4O", "note": "(stereo not given)", "Potency": "0.291 µM (active)"}, {"compound": "S=C(NCCc1ccccc1)N1Cc2cc(N3CCOCC3)ccc2-n2nncc2C1", "Potency": "inactive"}, {"compound": "CCCCn1c(O)c(C(CC)=NCc2ccco2)c(=O)[nH]c1=O", "Potency": "inactive"}, {"compound": "c1ccc(N2Cc3ccccc3-n3nncc3C2)nc1", "Potency": "inactive"}, {"compound": "CCn1cc(CN2CCCC(C(=O)c3cccc(C(F)(F)F)c3)C2)cn1", "note": "(stereo not given)", "Potency": "inactive"}]}]}
